TMEM16A act – mouse TMEM16A channel activation, primary screen | Q8BHY3 | HEK293 TMEM16A/YFP-H148Q/I152L, iodide quench fluorescence; active compounds read low | B-score at 10 µM | 0.3% of 340,000 active | AID 623877;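 active means fluorescence-ratio B-score plate-corrected deviation score at least 3 library SD below zero, with starting fluorescence score within 5 deviations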;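 further: channel opened by trigger with iodide after compound preincubation; score built on the fluorescence ratio of max minus min over baseline; more negative score means more quench and so TMEM16A activation or potentiation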
PP5 primary – PP5 (human) phosphatase inhibition; purified PP5c, OMFP substrate fluorescence; inhibition, % at 6.7 µM; 0.18% of 320,000 active; AID 1987;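 active means inhibition above the campaign's mean inhibition across all tested compounds plus 3 SD, cut at about 9.5% in these data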;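 further: 0% = DMSO only and 100% = 100 µM cantharidin control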
Target sequence (P53041 whole entry, looked up): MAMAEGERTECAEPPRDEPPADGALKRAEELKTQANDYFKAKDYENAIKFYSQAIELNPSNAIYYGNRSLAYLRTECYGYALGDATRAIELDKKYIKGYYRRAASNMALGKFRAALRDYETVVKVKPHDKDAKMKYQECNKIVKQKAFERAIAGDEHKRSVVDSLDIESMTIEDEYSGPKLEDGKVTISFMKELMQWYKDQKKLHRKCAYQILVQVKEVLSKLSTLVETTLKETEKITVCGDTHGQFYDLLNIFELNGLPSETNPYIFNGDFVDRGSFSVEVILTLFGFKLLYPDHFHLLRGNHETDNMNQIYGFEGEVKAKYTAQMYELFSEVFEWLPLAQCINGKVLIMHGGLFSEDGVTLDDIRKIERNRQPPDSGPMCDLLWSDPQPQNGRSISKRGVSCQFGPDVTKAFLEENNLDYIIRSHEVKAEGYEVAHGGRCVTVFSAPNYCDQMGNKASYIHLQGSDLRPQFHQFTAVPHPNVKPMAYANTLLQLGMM
TMEM16A inh – inhibitors of mouse TMEM16A calcium-activated chloride channel; HEK293 TMEM16A/YFP iodide influx fluorescence, ionomycin; normalized B-score (activity score, 25-100; higher = stronger inhibition) at 10 µM; 1.2% of 310,000 active; Q8BHY3; AID 588511;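 active means ratio plate-corrected score three or more library SD toward inhibition, starting fluorescence score within five deviations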;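 further: score derived from kinetic fluorescence span divided by baseline fluorescence per well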
PREPL inh – inhibits the human prolyl oligopeptidase-like enzyme; Q4J6C6; recombinant PREPL, fluorescence polarization activity-based probe; inhibition, % at 5.96 µM; 0.68% of 320,000 active; in the data active means inhibition above about 43%;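 further: 0% = enzyme with DMSO and 100% = wells lacking enzyme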
PP1 counter – PP1-alpha (human) inhibition in PP5 counter-screen | purified PP1alpha, OMFP fluorescence | 0.9% of 320,000 active | inhibition, % at 6.7 µM;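 active means inhibition above the mean inhibition of all tested compounds plus 3 SD, computed separately for each screening campaign, cut at about 15% in these data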
FID counter – displaces DNA intercalator in HCV helicase counter-screen; inhibition, % at 7.9 µM; DNA fluorescent intercalator displacement, fluorescence; 0.17% of 290,000 active; in the data active means inhibition above about 37%;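 further: 0% = vehicle and 100% = reference compound; higher means more ethidium bromide displaced from hairpin DNA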
TMEM16A reconf – reconfirmed blocker of mouse TMEM16A calcium-activated chloride channel; shares compounds with TMEM16A inh; HEK293 TMEM16A/YFP-H148Q, iodide quench fluorescence; ionomycin added to raise cell calcium; inhibition, % at 10 µM; 39% of 2,300 active;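 active means mean duplicate percent inhibition, scaled so buffer wells are 0 and the reference blocker 100, over three buffer SD above buffer mean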
HEK293 Ca mobil – calcium mobilization counter-screen hit for TMEM16A inhibitor series | shares compounds with TMEM16A inh | TMEM16A/YFP HEK293, Fluo4 calcium mobilization | calcium response (% of ionomycin), % at 10 µM | 2% of 2,300 active | AID 652231;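 active means duplicate-averaged calcium signal over 20% of the ionomycin maximum, relative to buffer baseline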;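 further: each well's signal is peak minus trough fluorescence divided by its pre-addition baseline; 0% = buffer wells and 100% = ionomycin wells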
Parental YFP cnt – counter-screen for TMEM16A inhibitors: effect in parental YFP-HEK293 cells; shares compounds with TMEM16A inh; YFP ratio F(max-min)/F0 at 10 µM; AID 652233; iodide YFP quench, ionomycin; 2,300 tested, under 10 active;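 active means yellow fluorescent protein signal ratio exceeding the buffer control mean by over 5 SD of those controls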;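 further: ratio is mean of duplicate wells from kinetic YFP trace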
ClC-1 inh – selectivity of TMEM16A inhibitors: inhibition of rat ClC-1 chloride channel; shares compounds with TMEM16A inh; CHO ClC-1-YFP, iodide influx fluorescence quench; iodide control reads 0, buffer control 100; ratio percent, % at 10 µM; 2,300 tested, under 10 active; AID 652236;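 active means duplicate-mean ratio percent above the mean of iodide-only control wells, which defines zero, plus 5 of their SD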;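 further: higher percent means stronger block of ClC-1 iodide influx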
* = called active by the depositor; i = inactive; x = no result shown. Compounds with a hit are over-represented: about 2.7% of the library has one in this group of screens.

SMILES | TMEM16A act | PP5 primary | TMEM16A inh | PREPL inh | PP1 counter | FID counter | TMEM16A reconf | HEK293 Ca mobil | Parental YFP cnt | ClC-1 inh
CCN1CCCc2cc(CN(CCN3CCOCC3)C(=S)Nc3cccc(Cl)c3)ccc21 | i | 2 | i | 23 | 3 | 6 | x | x | x | x
O=C(c1cc(COc2ccc3ncccc3c2)on1)N1CCCC1 | i | 1 | 25* | 0 | -4 | -24 | 26%* | i | -1.1 | -26
COc1ccccc1N(CC(=O)NCCSCc1cccc(C)c1)S(=O)(=O)c1ccccc1 | i | 4 | 25* | 6 | 4 | -51 | i | i | -0.96 | -18
COc1ccccc1NC(=O)c1ccc(NC(=O)c2ccc(=O)[nH]c2)cc1 | i | -2 | x | 0 | -10 | x | x | x | x | x
Cc1ccc(O)c(Sc2cc(C)ccc2O)c1 | i | 4 | 25* | 11 | 7 | -1 | 38%* | i | -1.1 | -17
Cn1cc(CNC(=O)c2cc(COc3ccc4c(c3)CCCC4)on2)cn1 | i | 4 | 25* | -5 | 10 | -51 | i | i | -1.1 | -8
COc1nnc(-c2ccc(N3CCCCC3)c(NC(=O)COc3ccccc3)c2)c2ccccc12 | i | x | x | x | x | x | x | x | x | x
CC(C)c1ccc(/C=C/C(=O)Nc2ccc(CN3CCOCC3)cc2)cc1 | i | 3 | 100* | -2 | 2 | 21 | 26%* | i | -1.1 | 6
CCCCOC(=O)c1ccc(NC(=O)C(=O)NCc2cccnc2)cc1 | i | 3 | 25* | 0 | -3 | -18 | i | i | -1.2 | -7
Cc1ccc(CNC(=O)c2ccc(N3CCC4(CC3)CC(c3cccc(Br)c3)=NO4)c(NC(=O)c3ccco3)c2)cc1 | i | 0 | i | -5 | 12 | x | x | x | x | x
Cc1ccc(-c2nn(-c3ccccc3)cc2C(=O)N2CCN(C3CCS(=O)(=O)C3)CC2)cc1 (stereo not drawn) | i | 4 | x | 11 | 0 | x | x | x | x | x
CN(C)S(=O)(=O)c1cc(NC(=O)COC(=O)Cc2cccc3ccccc23)ccc1Cl | i | 6 | 25* | -2 | 2 | -11 | i | i | -0.94 | -4
O=C(N/N=C/c1cc(Br)ccc1O)c1ccncc1 | i | 3 | i | 1 | -2 | -2 | x | x | x | x
COc1ccc(S(=O)(=O)N(C)c2ccc(OC(=O)C(C)Oc3ccc(F)cc3)cc2)cc1 (stereo not drawn) | i | 2 | i | -5 | -3 | x | x | x | x | x
Cc1sc(NC(=O)C2CSC3(C)CCC(=O)N23)nc1-c1ccc(F)cc1 (stereo not drawn) | i | -1 | i | -6 | 2 | -28 | x | x | x | x
COc1ccc(C2=NOC(C(=O)Nc3ccc4c(c3)OCO4)C2)cc1OC (stereo not drawn) | i | 1 | i | 5 | 0 | -10 | x | x | x | x
COc1ccccc1C(CNC(=O)CNC(=O)c1ccccc1Cl)N1CCCC1 (stereo not drawn) | i | 1 | x | 6 | -3 | x | x | x | x | x
O=S(=O)(c1ccccc1)N1CCN=C1SCc1ccc(Cl)cc1 | i | 1 | 25* | 16 | 1 | -15 | i | i | -0.89 | -11
CC(C)(C)c1ccc(-c2noc(CCC(=O)Nc3cccnc3)n2)cc1 | i | 4 | 100* | -3 | 4 | -20 | 18%* | i | -0.92 | -6
COc1ccc(CNC(=O)CCSc2nc(-c3ccc4c(c3)OCO4)cc(C(F)(F)F)n2)cc1 | i | 2 | i | -3 | -2 | 2 | i | i | -1 | -14
Nc1c(N(Cc2ccccc2)C(=O)COc2ccc([N+](=O)[O-])cc2)c(=O)[nH]c(=O)n1Cc1ccccc1 | i | x | x | x | x | x | x | x | x | x
CCOc1cc(C)cc2oc(=O)cc(-c3ccccc3)c12 | i | 2 | 25* | -11 | 3 | -16 | i | i | -1.3 | -4
COc1cc(C(=O)NCCOc2ccccc2)c(Br)c(OC)c1OC | i | 0 | 25* | -4 | -2 | -12 | i | i | -0.9 | -10
COCCCN1C(=O)C(O)=C(C(=O)c2ccco2)C1c1ccccc1 (stereo not drawn) | i | 2 | i | 5 | 3 | -8 | x | x | x | x
O=C(CN1CCN(CC(=O)Nc2ccc3c(c2)OC2(CCCCC2)O3)CC1)Nc1cccc(F)c1 | i | x | x | x | x | x | x | x | x | x
SMILES | TMEM16A act | PP5 primary | TMEM16A inh | PREPL inh | PP1 counter | FID counter | TMEM16A reconf | HEK293 Ca mobil | Parental YFP cnt | ClC-1 inh
Cc1cc(C)c(S(=O)(=O)N2CCCc3ccccc32)c(C)c1 | i | 1 | 25* | -3 | -1 | -19 | 32%* | i | -1.2 | -10
Cc1noc(C)c1COC(=O)c1cc(C)n(-c2ccccc2)c1C | i | 2 | 25* | 4 | 3 | -11 | 22%* | i | -0.99 | -12
CCOc1ccc(S(=O)(=O)N2CCOCC2)c2ccccc12 | i | 4 | i | -2 | 0 | -24 | x | x | x | x
Cc1ccc(OCCSc2ncnc3nc[nH]c23)cc1 | i | 0 | 25* | 16 | 1 | -6 | i | i | -1.1 | -12
O=C(COc1ccc(Br)cc1)c1ccc2c(c1)CCCC2 | i | 0 | 25* | 8 | -7 | 0 | i | i | -0.92 | -16
CCOc1ccc(OCc2ccc(C(=O)N3N=C(C(F)F)CC3(O)C(F)F)o2)cc1 (stereo not drawn) | i | 1 | 25* | -1 | -2 | -16 | i | i | -1.1 | -14
CCNC(=O)CC1C(=O)N(c2ccc(F)cc2)C(=O)N1Cc1ccccn1 (stereo not drawn) | i | 1 | 100* | 2 | -4 | -1 | i | i | -1 | -8
COc1ccccc1NC(=O)COc1ccc(/C=N/NC(=O)CSCc2ccc(Cl)cc2)cc1 | i | 1 | 100* | -7 | -4 | -5 | 18%* | i | -1.1 | 4
O=CNn1cnc2c(oc3nc(-c4ccccc4)cc(-c4ccco4)c32)c1=O | i | -2 | 25* | 2 | -1 | -4 | 18%* | i | -0.92 | 0
CS(=O)(=O)c1ccc(Cl)c(NC(=O)CN2CCN(S(=O)(=O)/C=C/c3ccccc3)CC2)c1 | i | x | x | x | x | x | x | x | x | x
CCCN1CCN(C2CCCCC2NS(=O)(=O)c2ccc(Cl)cc2)CC1 (stereo not drawn) | i | 1 | i | 31 | -3 | 13 | x | x | x | x
CC(C)(C)c1csc(NC(=O)Cc2ccc(S(=O)(=O)N3CCOCC3)s2)n1 | i | 5 | 100* | -1 | 6 | x | 24%* | i | -1.2 | -5

Source: PubChem BioAssay
